The nature of experiment [1]: ATG_CMV_CIS: Attagene CIS-FACTORIAL HepG2 Assay for human CMV (Internal Marker) (AID 2282928).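 Also: endpoint acts as a background internal control marker rather than a target.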 As to conditions: HepG2 CMV promoter reporter, transcription factor profiling; actives raise or lower the signal. Put shortly: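 Endogenous transcription factor activity read in HepG2 via transfected cis-promoter reporter units. After 24 h dosing, reporter mRNA measured by RT-PCR/capillary electrophoresis; gain or loss of signal fit relative to DMSO.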

Experiment [2] in a line: ATG_DR4_LXR_CIS: Attagene CIS-FACTORIAL HepG2 Assay for human Liver X Receptor (LXR), DR4 submotif (AID 2282929). As to conditions: HepG2 Attagene DR4 cis-reporter, mRNA transcription; actives raise or lower the signal. In a few lines:
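Transiently transfected HepG2 liver cells; cis-regulated reporters; 24 h dosing. RT-PCR plus CE read-out of reporter mRNA. DMSO baseline, bidirectional curve fitting.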

Experiment [3] is described as follows: ATG_AP_2_CIS: Attagene CIS-FACTORIAL HepG2 Assay for human Activator Protein 2 (AP-2) (AID 2282932). The following applies: HepG2 AP-2 cis-reporter, Attagene transcription factor profiling; actives raise or lower the signal. Put shortly: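 HepG2 cells were transiently transfected with multiple cis-promoter reporter transcription units and dosed for 24 h. Reporter mRNA was measured by RT-PCR with capillary electrophoresis fluorescence; bidirectional fits relative to DMSO baseline.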

In experiment [4] the target is Transcription factor E2F1 (Homo sapiens) (UniProt Q01094). Kind of experiment: ATG_E2F_CIS: Attagene CIS-FACTORIAL HepG2 Assay for human E2F Transcription Factor 1 (AID 2282935). As to conditions: HepG2 Attagene cis-reporter, E2F reporter RNA transcripts; actives raise or lower the signal. Put shortly:
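HepG2 cells transiently transfected with multiplexed cis-element reporter units, dosed for 24 h. Reporter mRNA measured by RT-PCR, 6-FAM primer-extension labeling, HpaI digestion and capillary electrophoresis; bidirectional fit versus DMSO baseline.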

The nature of experiment [5]: ATG_M_61_CIS: Attagene CIS-FACTORIAL HepG2 Assay for M61 Transcription Factor (Internal Marker) (AID 2282937). As to conditions: HepG2 Attagene CIS-FACTORIAL M61 internal marker reporter; actives raise or lower the signal. In a few lines:
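Multiplexed reporter mRNA assay, HepG2 human hepatoma cells, 24 h treatment. Signal: FAM-labelled, HpaI-digested RT-PCR fragments by CE. Fit: bidirectional, baseline DMSO.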

The nature of experiment [6]: ATG_EGR_CIS: Attagene CIS-FACTORIAL HepG2 Assay for human Early Growth Response 1 (EGR1) (AID 2282938). As to conditions: HepG2 Attagene CIS-FACTORIAL EGR reporter mRNA; actives raise or lower the signal. Put shortly: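 Multiplexed cis-reporter system in human hepatoma HepG2 cells, transiently transfected. Cells are dosed for 24 h; reporter transcripts are amplified, fluorescently tagged and sized by capillary electrophoresis, with DMSO as negative control.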

The nature of experiment [7]: ATG_Ets_CIS: Attagene CIS-FACTORIAL HepG2 Assay for human Erythroblast Transformation Specific (ETS) (AID 2282941). As to conditions: HepG2 ETS cis-reporter transcription, actives raise or lower the signal. Put shortly:
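Steps: transfect HepG2 with multiple reporter units; treat compound 24 h; isolate RNA, DNase-treat, reverse-transcribe; PCR-amplify, label with 6-FAM, digest with HpaI; separate by capillary electrophoresis. Activity fitted both directions versus DMSO.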

Experiment [8] deals with Hepatocyte nuclear factor 3-beta (Homo sapiens) (UniProt Q9Y261). The experiment in a line: ATG_FoxA2_CIS: Attagene CIS-FACTORIAL HepG2 Assay for human Forkhead box A2 (FOXA2) (AID 2282942). As to conditions: HepG2 cis-reporter transcription factor activity, 24 h; actives raise or lower the signal. Put shortly: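 Multiplexed cis-element reporter assay in transiently transfected HepG2. Twenty-four hours post-dosing, RNA was reverse-transcribed, amplified, FAM-labelled, HpaI-digested and separated by CE. Activity gain or loss relative to DMSO.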

Experiment [9] in a line: ATG_FoxO_CIS: Attagene CIS-FACTORIAL HepG2 Assay for human Forkhead box O (FoxO) (AID 2282943). As to conditions: HepG2 Attagene cis-reporter, FoxO element, mRNA; actives raise or lower the signal. In a few lines: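 24 h chemical exposure, HepG2 with transient cis-MRTU transfection. RNA extraction, oligo(dT) RT, reporter-specific PCR, primer-extension labelling, HpaI digestion, CE fragment analysis; bidirectional fit, DMSO baseline.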

Experiment [10] in a line: ATG_GATA_CIS: Attagene CIS-FACTORIAL HepG2 Assay for human GATA Binding Protein (AID 2282944). As to conditions: HepG2 GATA cis-element reporter, Attagene multiplex mRNA; actives raise or lower the signal. Put shortly:
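Endogenous transcription factor activity was captured through cis-promoter-driven reporters in transfected HepG2 cells. After 24 h exposure, reporter transcripts were quantified by RT-PCR with fluorescent capillary electrophoresis, and responses fitted both directions against DMSO.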

Experiment [11] in a line: ATG_ISRE_CIS: Attagene CIS-FACTORIAL HepG2 Assay for human Interferon Regulatory Factor 1 (IRF1) binding to an Interferon-Stimulated Response Element (ISRE) (AID 2282948). As to conditions: HepG2 ISRE cis-reporter (Attagene), mRNA transcription readout; actives raise or lower the signal. Put shortly:
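Transfected HepG2 (multiple reporter transcription units, cis elements) dosed 24 h. RNA → oligo(dT) RT → PCR → 6-FAM primer extension → HpaI → CE. DMSO = negative control/baseline.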

A short description of experiment [12]: ATG_M_32_CIS: Attagene CIS-FACTORIAL HepG2 Assay for M32 Transcription Factor (Internal Marker) (AID 2282949).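 Also: background control marker of the multiplexed CIS panel rather than a real target.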 As to conditions: HepG2 Attagene cis-factorial M32 reporter, mRNA; actives raise or lower the signal. Put shortly:
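Internal background marker read-out: RT-PCR/capillary electrophoresis fluorescence of reporter transcripts from transiently transfected HepG2 cells after 24 h chemical exposure. Activity fitted bidirectionally relative to DMSO negative control.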

The target in experiment [13] is Hepatocyte nuclear factor 6 (Homo sapiens) (UniProt Q9UBC0). Kind of experiment: ATG_HNF6_CIS: Attagene CIS-FACTORIAL HepG2 Assay for human Hepatocyte Nuclear Factor 6 (HNF6) (AID 2282952). The following applies: HepG2 Attagene cis-factorial HNF6 reporter transcription; actives raise or lower the signal. Put shortly: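 HepG2, transient MRTU transfection (cis promoters); 24 h chemical exposure; total RNA → oligo(dT) RT → PCR → 6-FAM labelling → HpaI cut → CE; bidirectional fit vs DMSO.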

For experiment [14], the target named is Heat shock factor protein 1 (Homo sapiens) (UniProt Q00613). The experiment in a line: ATG_HSE_CIS: Attagene CIS-FACTORIAL HepG2 Assay for human Heat Shock Transcription Factor 1 (HSE) (AID 2282953). The following applies: HepG2 HSE cis-reporter, Attagene RNA transcription; actives raise or lower the signal. In a few lines:
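Cells were transfected with cis-element-driven reporter constructs, dosed for 24 h, then total RNA was reverse-transcribed and reporter cDNA amplified, FAM-labelled and digested with HpaI. Fragments were resolved by capillary electrophoresis; gain or loss was fitted against DMSO.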

A short description of experiment [15]: ATG_MRE_CIS: Attagene CIS-FACTORIAL HepG2 Assay for human Metal Responsive Element (MRE) (AID 2282954). As to conditions: HepG2 MRE cis-reporter transcription, Attagene multiplex; actives raise or lower the signal. Put shortly:
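HepG2 cells transiently transfected with multiple cis-element reporter units measure endogenous MTF1-driven transcription. After 24 h compound exposure, reporter mRNA is quantified by RT-PCR with 6-FAM labelling, HpaI digestion and capillary electrophoresis; bidirectional fits versus DMSO.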

Experiment [16] deals with Paired box protein Pax-6 (Homo sapiens) (UniProt P26367). The experiment in a line: ATG_Pax6_CIS: Attagene CIS-FACTORIAL HepG2 Assay for human Paired Box 6 (PAX6) (AID 2282956). The following applies: HepG2 CIS-FACTORIAL PAX6 reporter transcription, RNA readout; actives raise or lower the signal. Put shortly:
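Transient MRTU transfection of HepG2 → compound exposure 24 h → TriZol RNA, oligo(dT) RT → PCR, 6-FAM primer extension, HpaI cut → capillary electrophoresis; activity fitted both directions against DMSO.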

Experiment [17] can be described thus: ATG_PXRE_CIS: Attagene CIS-FACTORIAL HepG2 Assay for human Pregnane X Receptor Element (PXRE) (AID 2282957). The following applies: HepG2 Attagene CIS-FACTORIAL PXRE reporter, mRNA; actives raise or lower the signal. Put shortly: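 Transfect HepG2 with MRTUs (cis promoter elements); dose chemical, incubate 24 h; isolate RNA, RT with oligo(dT), PCR, 6-FAM label, HpaI cut, CE. Gain/loss fit vs DMSO.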

A short description of experiment [18]: ATG_Sox_CIS: Attagene CIS-FACTORIAL HepG2 Assay for human SRY-box transcription factor (SOX) (AID 2282960). As to conditions: HepG2 Attagene cis-factorial SOX reporter, mRNA; actives raise or lower the signal. In a few lines:
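Fluorescence-labelled cDNA fragments from reporter transcripts, sized by CE, give the signal. Cells: HepG2, transiently transfected with cis-regulated reporter units. Exposure 24 h; DMSO negative control; bidirectional curve fitting.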

Experiment [19] can be described thus: ATG_SREBP_CIS: Attagene CIS-FACTORIAL HepG2 Assay for human Sterol Regulatory Element Binding (SREBP) (AID 2282962). The following applies: HepG2 Attagene cis-factorial SREBP reporter, mRNA; actives raise or lower the signal. In a few lines: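 Transfected HepG2 (cis-regulated reporter library, endogenous TFs) → compound 24 h → total RNA → oligo(dT) RT → reporter-specific PCR → FAM primer extension, HpaI cut → CE fluorescence. Fit bidirectional vs DMSO.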

In experiment [20] the target is Androgen receptor (Homo sapiens) (UniProt P10275). The experiment in a line: ATG_AR_TRANS: Attagene TRANS-FACTORIAL HepG2 Assay for human Androgen Receptor (AR) (AID 2282973; active = hit-call score of the fitted dose curve at least 0.9, where 1 is the maximum). As to conditions: HepG2 Attagene TRANS-FACTORIAL AR reporter transcription. In a few lines: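 Steps: transfect HepG2 with multiple GAL4-UAS reporter transcription units (TRANS format, exogenous NR-Gal4 protein); dose 24 h; isolate RNA, reverse-transcribe, PCR-amplify, FAM-label, HpaI-digest; resolve by capillary electrophoresis. Positive direction vs DMSO.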

The values below come from PubChem BioAssay (EPA / NIEHS).

Inconclusive results are not listed. The source made the active and inactive calls. The calls were made as follows, unless noted: active = hit-call score of the fitted dose curve at least 0.9, where 1 is the maximum; inactive = score below 0.9.

Heat shock factor protein 1 (Homo sapiens), sequence (Q00613 whole entry, looked up, the tested form may be a part): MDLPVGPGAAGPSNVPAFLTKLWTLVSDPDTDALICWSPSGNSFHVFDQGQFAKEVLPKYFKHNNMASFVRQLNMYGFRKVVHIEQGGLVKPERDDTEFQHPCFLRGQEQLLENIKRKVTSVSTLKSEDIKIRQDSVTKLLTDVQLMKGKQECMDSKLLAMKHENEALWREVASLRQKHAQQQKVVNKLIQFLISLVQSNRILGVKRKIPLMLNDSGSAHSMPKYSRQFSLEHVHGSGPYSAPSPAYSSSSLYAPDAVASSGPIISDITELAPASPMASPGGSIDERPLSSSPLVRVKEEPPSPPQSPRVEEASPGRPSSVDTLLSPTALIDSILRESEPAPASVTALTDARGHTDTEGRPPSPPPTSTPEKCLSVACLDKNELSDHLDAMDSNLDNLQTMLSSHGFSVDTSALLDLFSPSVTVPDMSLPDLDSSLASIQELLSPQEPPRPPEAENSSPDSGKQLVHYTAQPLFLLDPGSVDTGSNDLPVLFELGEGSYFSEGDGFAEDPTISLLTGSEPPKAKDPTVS
Hepatocyte nuclear factor 3-beta (Homo sapiens), sequence (Q9Y261 whole entry, looked up): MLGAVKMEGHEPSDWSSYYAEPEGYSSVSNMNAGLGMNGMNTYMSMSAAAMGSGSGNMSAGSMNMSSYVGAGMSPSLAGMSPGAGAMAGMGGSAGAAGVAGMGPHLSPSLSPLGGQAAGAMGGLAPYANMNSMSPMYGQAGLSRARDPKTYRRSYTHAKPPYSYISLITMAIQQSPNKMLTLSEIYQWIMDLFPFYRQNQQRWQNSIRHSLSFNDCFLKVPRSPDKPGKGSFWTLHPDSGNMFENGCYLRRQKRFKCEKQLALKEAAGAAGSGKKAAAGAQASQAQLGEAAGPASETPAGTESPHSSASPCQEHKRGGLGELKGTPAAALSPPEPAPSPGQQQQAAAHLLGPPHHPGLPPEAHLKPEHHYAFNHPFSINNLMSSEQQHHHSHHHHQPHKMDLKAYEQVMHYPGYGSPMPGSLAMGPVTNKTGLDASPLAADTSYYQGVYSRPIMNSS
Hepatocyte nuclear factor 6 (Homo sapiens), sequence (Q9UBC0 whole entry, looked up): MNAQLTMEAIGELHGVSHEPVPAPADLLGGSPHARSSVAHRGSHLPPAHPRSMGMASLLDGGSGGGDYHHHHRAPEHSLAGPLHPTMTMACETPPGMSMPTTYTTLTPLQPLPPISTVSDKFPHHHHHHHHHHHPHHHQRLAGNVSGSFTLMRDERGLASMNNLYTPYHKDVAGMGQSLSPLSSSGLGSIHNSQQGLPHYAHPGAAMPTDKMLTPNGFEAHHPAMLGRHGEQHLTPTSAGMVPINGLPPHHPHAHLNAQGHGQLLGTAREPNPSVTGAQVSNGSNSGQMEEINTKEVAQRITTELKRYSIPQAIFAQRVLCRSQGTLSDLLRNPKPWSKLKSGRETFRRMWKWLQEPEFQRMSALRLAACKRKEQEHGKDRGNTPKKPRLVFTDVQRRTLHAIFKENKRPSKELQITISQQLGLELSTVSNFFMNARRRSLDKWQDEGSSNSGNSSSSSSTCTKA
Paired box protein Pax-6 (Homo sapiens), sequence (P26367 whole entry, looked up): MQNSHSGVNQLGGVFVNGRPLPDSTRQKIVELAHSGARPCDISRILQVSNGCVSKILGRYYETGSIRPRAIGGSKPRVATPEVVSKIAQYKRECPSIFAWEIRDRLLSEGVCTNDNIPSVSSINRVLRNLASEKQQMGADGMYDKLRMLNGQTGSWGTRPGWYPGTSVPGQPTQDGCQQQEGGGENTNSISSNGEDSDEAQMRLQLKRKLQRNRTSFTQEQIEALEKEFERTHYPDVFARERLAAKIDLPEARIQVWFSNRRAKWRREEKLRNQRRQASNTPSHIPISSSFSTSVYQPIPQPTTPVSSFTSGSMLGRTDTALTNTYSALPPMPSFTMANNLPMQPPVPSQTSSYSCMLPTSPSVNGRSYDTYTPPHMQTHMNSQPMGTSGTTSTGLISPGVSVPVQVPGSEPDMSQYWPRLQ
Transcription factor E2F1 (Homo sapiens), sequence (Q01094 whole entry, looked up): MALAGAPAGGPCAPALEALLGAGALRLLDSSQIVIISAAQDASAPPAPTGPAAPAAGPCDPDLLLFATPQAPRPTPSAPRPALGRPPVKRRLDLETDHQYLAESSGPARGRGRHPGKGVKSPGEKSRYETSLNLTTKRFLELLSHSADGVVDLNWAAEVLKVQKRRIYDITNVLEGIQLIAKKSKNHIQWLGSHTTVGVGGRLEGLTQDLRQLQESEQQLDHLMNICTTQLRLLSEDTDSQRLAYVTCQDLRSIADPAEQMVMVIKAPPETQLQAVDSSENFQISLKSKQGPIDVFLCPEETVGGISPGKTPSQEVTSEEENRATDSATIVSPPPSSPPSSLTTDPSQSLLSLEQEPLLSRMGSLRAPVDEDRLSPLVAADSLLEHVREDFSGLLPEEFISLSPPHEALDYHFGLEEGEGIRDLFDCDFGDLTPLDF
Androgen receptor (Homo sapiens), sequence (P10275 whole entry, looked up, the tested form may be a part): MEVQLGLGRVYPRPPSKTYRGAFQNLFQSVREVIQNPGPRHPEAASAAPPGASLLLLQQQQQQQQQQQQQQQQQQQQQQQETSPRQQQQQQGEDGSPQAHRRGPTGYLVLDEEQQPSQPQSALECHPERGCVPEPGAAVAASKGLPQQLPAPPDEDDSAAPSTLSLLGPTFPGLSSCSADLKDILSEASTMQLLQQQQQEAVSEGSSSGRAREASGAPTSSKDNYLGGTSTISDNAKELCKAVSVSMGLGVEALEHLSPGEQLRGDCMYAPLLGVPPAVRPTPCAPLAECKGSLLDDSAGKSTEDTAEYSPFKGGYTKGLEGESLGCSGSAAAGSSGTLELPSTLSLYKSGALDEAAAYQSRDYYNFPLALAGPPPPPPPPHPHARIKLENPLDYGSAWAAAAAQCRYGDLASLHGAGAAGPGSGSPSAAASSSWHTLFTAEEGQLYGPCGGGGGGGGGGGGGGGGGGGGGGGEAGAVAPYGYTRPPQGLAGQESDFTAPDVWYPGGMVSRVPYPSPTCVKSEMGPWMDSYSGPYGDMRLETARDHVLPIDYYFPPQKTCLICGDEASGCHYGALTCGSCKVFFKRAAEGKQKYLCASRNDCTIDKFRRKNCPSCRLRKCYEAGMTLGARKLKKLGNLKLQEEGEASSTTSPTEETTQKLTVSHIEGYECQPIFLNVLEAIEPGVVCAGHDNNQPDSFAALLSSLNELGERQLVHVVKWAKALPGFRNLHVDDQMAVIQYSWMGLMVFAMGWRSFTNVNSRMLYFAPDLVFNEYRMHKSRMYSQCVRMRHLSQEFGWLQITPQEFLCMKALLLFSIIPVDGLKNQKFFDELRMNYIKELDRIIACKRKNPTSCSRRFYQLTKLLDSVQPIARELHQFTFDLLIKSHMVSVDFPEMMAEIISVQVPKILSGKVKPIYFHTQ

As for `CC(C)COP(=O)(OCC(C)C)OCC(C)C`, the result in experiment [1], in experiment [3], in experiment [4], in experiment [5], in experiment [6] and in experiment [7] was inactive. In addition, the call in [8], in experiment [9], in [10], in experiment [11], in experiment [12] and in experiment [13] was inactive. Also, the result in experiment [14], in experiment [15], in experiment [16], in experiment [18] and in [19] was inactive. In addition, the values for the AC50 in experiment [2] and in [17] were 57.9 µM (active) and 2.21 µM (active), respectively.
In the case of `BrCBr`, the result in experiment [1], in experiment [2], in experiment [3], in [4], in [5] and in experiment [6] was inactive. Further, the call in [7], in experiment [8], in experiment [9], in experiment [10], in experiment [11] and in [12] was inactive. Also, the result in experiment [13], in experiment [14], in [15], in [16], in experiment [17] and in experiment [18] was inactive. Besides, in [19], the molecule was called inactive.
With `c1ccc(Nc2ccc3ccccc3c2)cc1`, the molecule was called inactive in experiment [1], in [3], in experiment [4], in [5], in [6] and in experiment [7]. The outcome in experiment [8], in experiment [9], in [10], in experiment [11], in experiment [12] and in experiment [13] was inactive. Besides, the result in experiment [14], in [15], in experiment [16], in [18] and in experiment [19] was inactive. The AC50 in experiment [2] was 20.6 µM (active); in experiment [17] it was 10.3 µM (active).
`SCc1ccco1`: the AC50 in experiment [1] was 62.8 µM (active); in experiment [17], 27.7 µM (active). Also, the outcome in experiment [2], in [3], in experiment [4], in experiment [5], in experiment [6] and in experiment [7] was inactive. For the same molecule, the outcome in experiment [8], in experiment [9], in experiment [10], in experiment [11], in experiment [12] and in [13] was inactive. Moreover, the molecule was classed as inactive in experiment [14], in experiment [15], in [16], in [18], in [19] and in experiment [20].
Take `CC1CCC(=O)O1` (stereo unspecified): the molecule was called inactive in experiment [1], in [2], in experiment [3], in experiment [4], in experiment [5] and in experiment [6]. Besides, the molecule was called inactive in experiment [7], in experiment [8], in experiment [9], in experiment [10], in [11] and in [12]. Moreover, the call in [13], in [14], in experiment [15], in experiment [16], in experiment [17] and in [18] was inactive. Besides, in experiment [19], the molecule was called inactive.

For orientation: AC50 means the concentration giving half of the maximal activity seen.
